Assay [1] is described as follows: Viability qHTS for spleen associated tyrosine kinase inhibitor (SYKi) naive MV4-11 cells (AID 1963823). Note: nearly all actives have a fitted effect of over 40% in size. Conditions: MV4-11 AML viability, CellTiter-Glo luminescence, 72 h; series mostly up to 45 µM. In outline: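 SYKi-naive MV4-11 AML cells, 500 per well, were exposed to library compounds for 72 hr at 37 C, 5% CO2. Viability was then read by CellTiter-Glo luminescence after 10 min at room temperature.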

The nature of assay [2]: Viability qHTS for spleen associated tyrosine kinase inhibitor (SYKi) drug resistant MV4-11 cells (AID 1963824). Note: nearly all actives have a fitted effect of over 35% in size. Particulars: SYKi-resistant MV4-11 viability, CellTiter-Glo, 72 h; series mostly up to 45 µM. In outline:
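SYK-inhibitor-resistant MV4-11 AML cells were seeded at 500 per well onto compound and cultured 72 hours (37 °C, 5% CO2). CellTiter-Glo was then added, and after 10 min at room temperature, luminescence gave viability.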
In general terms: In qHTS, concentration-response curves come from the screen itself.

Assay [3] in a line: Quantitative highthroughput screen to assess conditional lethalithy of NOMO1 cells grown in RPMI1640 with untreated serum (RPMI+s) (AID 1963876).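 For Viability: 100% = DMSO wells and 0% = empty wells without cells.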 Note: nearly all actives have a fitted effect of over 35% in size. Particulars: NOMO1 AML cells in RPMI+serum, CellTiter-Glo viability, 48 h; series mostly up to 45.8 µM. In outline:
(§1)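 Each medium arm—HPLM with 10% dialyzed FBS, or RPMI1640 with 5 mM glucose and 10% untreated or dialyzed FBS—was screened against an 11-point, 3-fold compound titration for 48 h at 37 °C, with CellTiter-Glo luminescence as endpoint.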
A general note: Cellular ATP, detected with luciferase, serves as a proxy for viable cell number.

Assay [4] is described as follows: Quantitative highthroughput screen to assess conditional lethalithy of NOMO1 cells grown in Human Plasma-Like Medium with dialyzed fetal bovine serum (HPLM+ds) (AID 1963878).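 For Viability: 100% = DMSO wells and 0% = empty wells on each plate.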 Note: nearly all actives have a fitted effect of over 35% in size. Particulars: NOMO1 AML cells in HPLM+ds, CellTiter-Glo viability, 48 h; series mostly up to 45.8 µM. The gist of the method:
as §1

Assay [5] in a line: Quantitative highthroughput screen to assess conditional lethalithy of P12 Ichikawa cells grown in Human Plasma-Like Medium with dialyzed fetal bovine serum (HPLM+ds) (AID 1963879). Note: nearly all actives have a fitted effect of over 35% in size. Conditions: ATP luminescence, 48 h; Potency: viability; series mostly up to 45.8 µM. The gist of the method:
as §1

The nature of assay [6]: Quantitative highthroughput screen to assess conditional lethalithy of P12 Ichikawa cells grown in RPMI1640 with dialyzed fetal bovine serum (RPMI+ds) (AID 1963880).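 For Viability: 100% = DMSO wells and 0% = empty wells on each plate.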 Note: nearly all actives have a fitted effect of over 35% in size. Conditions: ATP luminescence, 48 h; Potency: P12-Ichikawa viability; series mostly up to 45.8 µM. The gist of the method:
as §1

Assay [7] is described as follows: Quantitative highthroughput screen to assess conditional lethalithy of SEM cells grown in Human Plasma-Like Medium with dialyzed fetal bovine serum (HPLM+ds) (AID 1963882). Note: nearly all actives have a fitted effect of over 35% in size. Particulars: SEM B-ALL cells in HPLM+ds, CellTiter-Glo viability, 48 h; series mostly up to 45.8 µM. The gist of the method:
as §1

A short description of assay [8]: Quantitative highthroughput screen to assess conditional lethalithy of SEM cells grown in RPMI1640 with unreated serum (RPMI+s) (AID 1963883).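 For Viability: 100% = DMSO wells and 0% = empty wells without cells.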 Note: nearly all actives have a fitted effect of over 35% in size. Conditions: SEM B-ALL cells, CellTiter-Glo viability, 48 h; series mostly up to 45.8 µM. The gist of the method: as §1
Assay [9] in a line: Quantitative highthroughput screen to assess conditional lethalithy of SEM cells grown in RPMI1640 with dialyzed fetal bovine serum (RPMI+ds) (AID 1963884).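 For Viability: 100% = DMSO control wells and 0% = empty wells without cells.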 Note: nearly all actives have a fitted effect of over 35% in size. Conditions: SEM B-ALL cells, RPMI+dialyzed FBS, CellTiter-Glo viability, 48 h; series mostly up to 45.8 µM. In outline:
as §1

A short description of assay [10]: Cellular viability qHTS for adrenocortical cancer (ACC) cell line SW-13 (AID 1963989).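 For activity (max response): cells grown in serum-free medium with ITS supplement; % is set by controls: 0 for no effect and ±100 for the full control effect.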 Note: nearly all actives have a fitted effect of over 65% in size. Particulars: SW-13 ACC cells viability, CellTiter-Glo, 48 h; activity (max response): stronger effect = lower value. The gist of the method: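 Viability was read as CellTiter-Glo luminescence after 48 h compound treatment (up to 46 uM final) of SW-13 cells grown serum-free; titration curves were fit with a four-parameter logistic model to give IC50 and efficacy.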

Assay [11] is described as follows: Cellular viability qHTS for adrenocortical cancer (ACC) cell line NCI-H295R (AID 1963990). Note: nearly all actives have a fitted effect of over 60% in size. Particulars: CellTiter-Glo ATP luminescence, 48 h; series mostly up to 46.1 µM. In outline: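 CellTiter-Glo ATP luminescence, read 48 h after compound addition, measured viability of NCI-H295R adrenocortical cells grown serum-free with ITS. Final concentrations spanned up to 46 uM. Data normalized to DMSO and doxorubicin, fitted for IC50 and maximal response.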

A short description of assay [12]: Quantitative highthroughput screen to assess conditional lethalithy of P12 Ichikawa cells grown in RPMI1640 with untreated serum (RPMI+s) (AID 1963881). Note: nearly all actives have a fitted effect of over 35% in size. Particulars: ATP luminescence, 48 h; Potency: viability; series mostly up to 45.8 µM. In outline: as §1
Assay [13] can be described thus: Quantitative highthroughput screen to assess conditional lethalithy of NOMO1 cells grown in RPMI1640 with dialyzed fetal bovine serum (RPMI+ds) (AID 1963877).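 For Viability: 100% = DMSO control wells and 0% = empty wells.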 Note: nearly all actives have a fitted effect of over 30% in size. Conditions: NOMO1 in RPMI+dialyzed FBS viability, ATP luminescence, 48 h; series mostly up to 45.8 µM. In outline: as §1

Values joined by “and” are separate entries in the source; they are usually repeats but may differ in a detail not shown here. Equal values may be shown once. Results filed as inconclusive are left out. A structure can be active in one record and inactive in another. Active and inactive are the calls of the source. Calls come from the whole dose curve; as a rule, active = well fitted curve in the direction sought with a large enough effect; inconclusive = small, poorly fitted or top-dose-only effect, or another doubt; inactive = no such curve, though single readings can be large; an effect the other way counts as inactive or inconclusive.
Potency is the fitted concentration of half-maximal effect.

As to `O=C(Nc1cc(C(F)(F)F)cc(C(F)(F)F)c1)c1cc(Cl)ccc1O`, the Potency was 651 nM (active) and 934 nM (active) in assay [1]; 517 nM (active) and 662 nM (active) in assay [2]; 3320 nM (active) in assay [3]; 2960 nM (active) in assay [4]; 3720 nM (active) in assay [5]; 3320 nM (active) in assay [6]. Further, the Potency in assay [7] was 4180 nM (active); in assay [8], 2960 nM (active); in assay [9], 4180 nM (active); in [10], 355 nM (active); in assay [11] it was 1120 nM (active).

On to `CC(C)(C)c1nc(-c2cccc(NS(=O)(=O)c3c(F)cccc3F)c2F)c(-c2ccnc(N)n2)s1`, for which the Potency in assay [1] is 1.84 µM (active); in assay [2], 16.6 µM (active); in [3], 11800 nM (active); in [4], 2960 nM (active); in [6], 743 nM (active); in [8], 2640 nM (active). Further, the Potency result in assay [5], in assay [7] and in assay [9] was “inactive” each time.

With `N[C@@H](Cc1cc(I)c(Oc2cc(I)c(O)c(I)c2)c(I)c1)C(=O)O`, the Potency entry in assay [1], in [3], in [4], in assay [5], in assay [6] and in assay [7] was “inactive” throughout. Further, the Potency result in assay [8], in assay [9] and in assay [11] was “inactive” each time. In addition, the Potency result in [2] was “inactive and 1.61 µM (active)”. Moreover, in assay [10], the activity (max response) was 3.69% (inactive) and -6.52% (inactive).

Regarding `O=C(C1CCCCC1)N1CC(=O)N2CCc3ccccc3C2C1` (stereo unspecified), the Potency result in assay [1], in [2], in assay [3], in [4] and in assay [11] was “inactive” each time. The Potency in assay [8] is 332 nM (active). For the same compound, the activity (max response) in assay [10] was -9.94% (inactive) and -6.75% (inactive).

As to `CN[C@H]1CCc2cc(OC)c(OC)c(OC)c2-c2ccc(OC)c(=O)cc21`, the Potency in assay [1] was 0.0934 µM (active); in assay [2] it was 0.0934 µM (active); in assay [3] it was 9.3 nM (active); in [5], 11.8 nM (active); in assay [6] it was 10.5 nM (active); in assay [12], 10.5 nM (active). The Potency in [7] was 6.6 nM (active); in [8], 8.3 nM (active); in assay [9] it was 7.4 nM (active); in [11], 89.1 nM (active).

For `Cc1ccc(NC(=O)c2ccc(CN3CCN(C)CC3)cc2)cc1Nc1nc(-c2cccnc2)cs1`, the Potency in [1] is 11.6 µM (active) and 14.8 µM (active); in assay [2], 13 µM (active) and 13.2 µM (active); in assay [4] it was 372 nM (active); in assay [10], 25100 nM (active); in assay [11], 22400 nM (active). For the same compound, the Potency result in assay [3] was “inactive”.

Consider `CN(C)c1ccc(C(=O)NCCCCCCC(=O)NO)cc1`, for which the Potency in [4] is 2640 nM (active).

In the case of `O=C(Nc1ncc(SCCN2CCCC2)s1)[C@]1(c2ccc(S(=O)(=O)C3CC3)cc2)C[C@@H]1C1CCCCC1`, the Potency in assay [4] was 18700 nM (active).

`COc1cc(C)c(Sc2cnc(NC(=O)c3ccc(CNC(C)C(C)(C)C)cc3)s2)cc1C(=O)N1CCN(C(C)=O)CC1` (stereo unspecified): the Potency was 2.63 µM (active) in [1]; 3.32 µM (active) in [2]; 20900 nM (active) in assay [13]; 23500 nM (active) in assay [4]; 4180 nM (active) in [7]; 4180 nM (active) in assay [8]. In addition, the Potency in [9] was 3320 nM (active).

As for `Cn1c(=O)n(-c2ccc(C(C)(C)C#N)cc2)c2c3cc(-c4cnc5ccccc5c4)ccc3ncc21`, the Potency in [1] was 0.027 µM (active); in assay [2], 164 nM (active) and 60.5 nM (active); in assay [13], 296 nM (active); in [5], 1050 nM (active); in [6], 1660 nM (active); in assay [12] it was 2090 nM (active). Besides, the Potency was 235 nM (active) in [7] and 372 nM (active) in assay [9].

In the case of `NS(=O)(=O)c1ccc(Nc2nc(OCC3CCCCC3)c3[nH]cnc3n2)cc1`, the Potency was 0.58 µM (active) in [1]; 0.651 µM (active) in assay [2]; 590 nM (active) in assay [13]; 46.9 nM (active) in assay [5]; 296 nM (active) in [6]; 469 nM (active) in assay [7]. Besides, the Potency in assay [8] is 296 nM (active); in assay [9], 469 nM (active); in assay [10], 22400 nM (active).

On to `COc1cc(CCc2cc(NC(=O)c3ccc(N4C[C@@H](C)N[C@@H](C)C4)cc3)n[nH]2)cc(OC)c1`, for which the Potency in [1] is 1.18 µM (active); in [2], 1.64 µM (active); in assay [13], 18700 nM (active); in [5], 20900 nM (active); in assay [7] it was 5260 nM (active); in assay [10], 28200 nM (active). The Potency in assay [11] is 17800 nM (active).

On to `COc1cc2ncnc(-n3nc(-c4ccccn4)nc3N)c2cc1OC`, for which the Potency was 796 nM (active) and 1.48 µM (active) in assay [1]; 2.63 µM (active) in assay [2]; 23500 nM (active) in [13]; 20900 nM (active) in assay [4]; 26400 nM (active) in assay [12]; 1320 nM (active) in assay [8]. In [9], the Potency is 2350 nM (active). Further, the activity (max response) in assay [10] was 10.9% (inactive). The Potency entry in assay [11] was “inactive”.

On to `Cc1cc2c(F)c(Oc3ncnn4cc(OC[C@@H](C)O)c(C)c34)ccc2[nH]1`, for which the values for the Potency in [1], in assay [2] and in assay [12] were 5.9 µM (active), 9.34 µM (active) and 18700 nM (active), respectively. Also, the Potency result in assay [13], in assay [4] and in [11] was “inactive” each time.

As for `CCOC(=O)[C@@H](N)CCC(=O)N[C@@H](CSCc1ccccc1)C(=O)N[C@@H](C(=O)OCC)c1ccccc1`, the Potency in [1] and in assay [2] was 5.9 µM (active) each time. Besides, the Potency result in assay [13], in [5], in assay [6], in assay [7], in assay [8] and in [9] was “inactive” each time. Also, in assay [10], the activity (max response) was -10.6% (inactive).

For the origin of these results see PubChem BioAssay (NCATS).
